From paper PMC11006913
Changes are numbered by the printed parent chain.

Columns and labels:
Assay in all cases: PBM; 200 nM protein, PBS
Conditions in all cases: dsDNA, one strand shown
SIX6 [1] = target: T1, SIX6 (Homo sapiens, UniProt O95475 114-200, L167I)
T1 sequence: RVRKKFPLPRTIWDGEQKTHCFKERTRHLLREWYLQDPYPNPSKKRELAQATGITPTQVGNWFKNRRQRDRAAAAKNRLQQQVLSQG

SIX6 [2] = target: T2, SIX6 (Homo sapiens, UniProt O95475 114-200, L143V)
T2 sequence: T1 sequence with L30V, I54L

SIX6 [3] = target: T3, SIX6 (Homo sapiens, UniProt O95475 114-200, H141N)
T3 sequence: T1 sequence with H28N, I54L

SIX6 [4] = target: T4, SIX6 (Homo sapiens, UniProt O95475 114-200, T165P)
T4 sequence: T1 sequence with T52P, I54L

SIX6 [5] = target: T5, SIX6 (Homo sapiens, UniProt O95475 114-200, L167M)
T5 sequence: T1 sequence with I54M

SIX6 [6] = target: T6, SIX6 (Homo sapiens, UniProt O95475 114-200, L143M)
T6 sequence: T1 sequence with L30M, I54L

SIX6 [7] = target: T7, SIX6 (Homo sapiens, UniProt O95475 114-200, L143I)
T7 sequence: T1 sequence with L30I, I54L

SIX6 [8] = target: T8, SIX6 (Homo sapiens, UniProt O95475 114-200, T165G)
T8 sequence: T1 sequence with T52G, I54L

SIX6 [9] = target: T9, SIX6 (Homo sapiens, UniProt O95475 114-200, T139Q)
T9 sequence: T1 sequence with T26Q, I54L

SIX6 [10] = target: T10, SIX6 (Homo sapiens, UniProt O95475 114-200, T165A)
T10 sequence: T1 sequence with T52A, I54L

SIX6 [11] = target: T11, SIX6 (Homo sapiens, UniProt O95475 114-200, L167V)
T11 sequence: T1 sequence with I54V

SIX6 [12] = target: T12, SIX6 (Homo sapiens, UniProt O95475 114-200)
T12 sequence: T1 sequence with I54L

SIX6 [13] = target: T13, SIX6 (Homo sapiens, UniProt O95475 114-200, T165I)
T13 sequence: T1 sequence with T52I, I54L

HOXB9 [14] = target: HOXB9 (Homo sapiens, UniProt P17482 171-250)
Chain of HOXB9 (Homo sapiens, UniProt P17482 171-250) (P17482 171-250): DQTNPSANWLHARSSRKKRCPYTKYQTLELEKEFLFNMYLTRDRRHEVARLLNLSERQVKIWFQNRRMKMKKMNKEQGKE

HOXB9 [15] = target: HOXB9 (Homo sapiens, UniProt P17482 171-250, R186Q)
Chain of HOXB9 (Homo sapiens, UniProt P17482 171-250, R186Q) (P17482 171-250 R186Q): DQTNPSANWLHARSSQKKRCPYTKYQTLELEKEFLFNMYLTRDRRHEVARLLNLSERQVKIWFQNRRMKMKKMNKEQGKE

HOXA2 [16] = target: HOXA2 (Homo sapiens, UniProt O43364 129-215, R185T)
Chain of HOXA2 (Homo sapiens, UniProt O43364 129-215, R185T) (O43364 129-215 R185T): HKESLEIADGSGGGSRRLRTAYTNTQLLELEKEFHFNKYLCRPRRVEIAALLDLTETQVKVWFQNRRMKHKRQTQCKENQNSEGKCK

HOXA2 [17] = target: HOXA2 (Homo sapiens, UniProt O43364 129-215, R185K)
Chain of HOXA2 (Homo sapiens, UniProt O43364 129-215, R185K) (O43364 129-215 R185K): as the sequence (O43364 129-215 R185T) above, with T57K counted along it

HOXA2 [18] = target: HOXA2 (Homo sapiens, UniProt O43364 129-215, Y150S)
Chain of HOXA2 (Homo sapiens, UniProt O43364 129-215, Y150S) (O43364 129-215 Y150S): as the sequence (O43364 129-215 R185T) above, with Y22S, T57R counted along it

HOXA2 [19] = target: HOXA2 (Homo sapiens, UniProt O43364 129-215)
Chain of HOXA2 (Homo sapiens, UniProt O43364 129-215) (O43364 129-215): as the sequence (O43364 129-215 R185T) above, with T57R counted along it

Sequence | binding signal (SIX6 [1]) | binding signal (SIX6 [2]) | binding signal (SIX6 [3]) | binding signal (SIX6 [4]) | binding signal (SIX6 [5]) | binding signal (SIX6 [6]) | binding signal (SIX6 [7]) | binding signal (SIX6 [8]) | binding signal (SIX6 [9]) | binding signal (SIX6 [10]) | binding signal (SIX6 [11]) | binding signal (SIX6 [12]) | binding signal (SIX6 [13]) | binding signal (HOXB9 [14]) | binding signal (HOXB9 [15]) | binding signal (HOXA2 [16]) | binding signal (HOXA2 [17]) | binding signal (HOXA2 [18]) | binding signal (HOXA2 [19])
GGGGGCAA | 8.96 upbm affinity estimate (log intensity, higher = more binding, comparable within an allelic series) | 9.04 upbm affinity estimate (log intensity, higher = more binding, comparable within an allelic series) | 8.94 upbm affinity estimate (log intensity, higher = more binding, comparable within an allelic series) | 8.98 upbm affinity estimate (log intensity, higher = more binding, comparable within an allelic series) | 9.06 upbm affinity estimate (log intensity, higher = more binding, comparable within an allelic series) | 8.97 upbm affinity estimate (log intensity, higher = more binding, comparable within an allelic series) | 8.96 upbm affinity estimate (log intensity, higher = more binding, comparable within an allelic series) | 8.89 upbm affinity estimate (log intensity, higher = more binding, comparable within an allelic series) | 8.98 upbm affinity estimate (log intensity, higher = more binding, comparable within an allelic series) | 9.04 upbm affinity estimate (log intensity, higher = more binding, comparable within an allelic series) | 8.9 upbm affinity estimate (log intensity, higher = more binding, comparable within an allelic series) | 8.96 upbm affinity estimate (log intensity, higher = more binding, comparable within an allelic series) | 9.01 upbm affinity estimate (log intensity, higher = more binding, comparable within an allelic series) | – | – | – | – | – | –
CGGGCCGC | 9.03 upbm affinity estimate (log intensity, higher = more binding, comparable within an allelic series) | 8.81 upbm affinity estimate (log intensity, higher = more binding, comparable within an allelic series) | 9.05 upbm affinity estimate (log intensity, higher = more binding, comparable within an allelic series) | 8.75 upbm affinity estimate (log intensity, higher = more binding, comparable within an allelic series) | 8.94 upbm affinity estimate (log intensity, higher = more binding, comparable within an allelic series) | 8.95 upbm affinity estimate (log intensity, higher = more binding, comparable within an allelic series) | 8.91 upbm affinity estimate (log intensity, higher = more binding, comparable within an allelic series) | 8.87 upbm affinity estimate (log intensity, higher = more binding, comparable within an allelic series) | 8.94 upbm affinity estimate (log intensity, higher = more binding, comparable within an allelic series) | 9.01 upbm affinity estimate (log intensity, higher = more binding, comparable within an allelic series) | 8.94 upbm affinity estimate (log intensity, higher = more binding, comparable within an allelic series) | 9.02 upbm affinity estimate (log intensity, higher = more binding, comparable within an allelic series) | 8.91 upbm affinity estimate (log intensity, higher = more binding, comparable within an allelic series) | – | – | – | – | – | –
GGGGGGAC | 8.99 upbm affinity estimate (log intensity, higher = more binding, comparable within an allelic series) | 8.81 upbm affinity estimate (log intensity, higher = more binding, comparable within an allelic series) | 8.96 upbm affinity estimate (log intensity, higher = more binding, comparable within an allelic series) | 8.71 upbm affinity estimate (log intensity, higher = more binding, comparable within an allelic series) | 8.97 upbm affinity estimate (log intensity, higher = more binding, comparable within an allelic series) | 8.91 upbm affinity estimate (log intensity, higher = more binding, comparable within an allelic series) | 8.72 upbm affinity estimate (log intensity, higher = more binding, comparable within an allelic series) | 8.92 upbm affinity estimate (log intensity, higher = more binding, comparable within an allelic series) | 8.93 upbm affinity estimate (log intensity, higher = more binding, comparable within an allelic series) | 9 upbm affinity estimate (log intensity, higher = more binding, comparable within an allelic series) | 8.74 upbm affinity estimate (log intensity, higher = more binding, comparable within an allelic series) | 8.93 upbm affinity estimate (log intensity, higher = more binding, comparable within an allelic series) | 8.96 upbm affinity estimate (log intensity, higher = more binding, comparable within an allelic series) | – | – | – | – | – | –
AACGCGGC | 8.99 upbm affinity estimate (log intensity, higher = more binding, comparable within an allelic series) | 8.99 upbm affinity estimate (log intensity, higher = more binding, comparable within an allelic series) | 8.99 upbm affinity estimate (log intensity, higher = more binding, comparable within an allelic series) | 9.03 upbm affinity estimate (log intensity, higher = more binding, comparable within an allelic series) | 8.95 upbm affinity estimate (log intensity, higher = more binding, comparable within an allelic series) | 9.03 upbm affinity estimate (log intensity, higher = more binding, comparable within an allelic series) | 8.92 upbm affinity estimate (log intensity, higher = more binding, comparable within an allelic series) | 8.8 upbm affinity estimate (log intensity, higher = more binding, comparable within an allelic series) | 8.99 upbm affinity estimate (log intensity, higher = more binding, comparable within an allelic series) | 8.84 upbm affinity estimate (log intensity, higher = more binding, comparable within an allelic series) | 8.94 upbm affinity estimate (log intensity, higher = more binding, comparable within an allelic series) | 8.94 upbm affinity estimate (log intensity, higher = more binding, comparable within an allelic series) | 8.96 upbm affinity estimate (log intensity, higher = more binding, comparable within an allelic series) | – | – | – | – | – | –
AGTGATAT | 11.3 upbm affinity estimate (log intensity, higher = more binding, comparable within an allelic series) | 10.3 upbm affinity estimate (log intensity, higher = more binding, comparable within an allelic series) | 11.3 upbm affinity estimate (log intensity, higher = more binding, comparable within an allelic series) | 9.9 upbm affinity estimate (log intensity, higher = more binding, comparable within an allelic series) | 10.8 upbm affinity estimate (log intensity, higher = more binding, comparable within an allelic series) | 11 upbm affinity estimate (log intensity, higher = more binding, comparable within an allelic series) | 10.3 upbm affinity estimate (log intensity, higher = more binding, comparable within an allelic series) | 11.2 upbm affinity estimate (log intensity, higher = more binding, comparable within an allelic series) | 11.1 upbm affinity estimate (log intensity, higher = more binding, comparable within an allelic series) | 11.2 upbm affinity estimate (log intensity, higher = more binding, comparable within an allelic series) | 11 upbm affinity estimate (log intensity, higher = more binding, comparable within an allelic series) | 11 upbm affinity estimate (log intensity, higher = more binding, comparable within an allelic series) | 11.1 upbm affinity estimate (log intensity, higher = more binding, comparable within an allelic series) | 9.87 upbm affinity estimate (log intensity, higher = more binding, comparable within an allelic series) | 9.76 upbm affinity estimate (log intensity, higher = more binding, comparable within an allelic series) | – | – | – | –
GCCCTGCC | 8.89 upbm affinity estimate (log intensity, higher = more binding, comparable within an allelic series) | 8.78 upbm affinity estimate (log intensity, higher = more binding, comparable within an allelic series) | 8.91 upbm affinity estimate (log intensity, higher = more binding, comparable within an allelic series) | 8.91 upbm affinity estimate (log intensity, higher = more binding, comparable within an allelic series) | 8.87 upbm affinity estimate (log intensity, higher = more binding, comparable within an allelic series) | 8.9 upbm affinity estimate (log intensity, higher = more binding, comparable within an allelic series) | 8.84 upbm affinity estimate (log intensity, higher = more binding, comparable within an allelic series) | 8.91 upbm affinity estimate (log intensity, higher = more binding, comparable within an allelic series) | 9.01 upbm affinity estimate (log intensity, higher = more binding, comparable within an allelic series) | 8.99 upbm affinity estimate (log intensity, higher = more binding, comparable within an allelic series) | 8.94 upbm affinity estimate (log intensity, higher = more binding, comparable within an allelic series) | 8.87 upbm affinity estimate (log intensity, higher = more binding, comparable within an allelic series) | 8.85 upbm affinity estimate (log intensity, higher = more binding, comparable within an allelic series) | – | – | 6.93 upbm affinity estimate (log intensity, higher = more binding, comparable within an allelic series) | 10.3 upbm affinity estimate (log intensity, higher = more binding, comparable within an allelic series) | 10.4 upbm affinity estimate (log intensity, higher = more binding, comparable within an allelic series) | 7.06 upbm affinity estimate (log intensity, higher = more binding, comparable within an allelic series)
